From PubChem BioAssay (NCI) come the findings set out here.

Compounds without any hit were thinned out: in the full panel of roughly 83,000, 20% have a hit.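 Step 1: grow cells in 96-well plates. Step 2: add test compound at a single concentration. Step 3: incubate 48 h. Step 4: record percent growth.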 Unmarked numbers belong to inactive results. Active and inactive are the calls of the source. How the source made its calls: active means growth percent below 10; inactive means the rest.

Holding throughout (experiment): NCI-60 one-dose screen, 48 h (100 = growth as untreated, 0 = no growth, -100 = all killed)
What all share (conditions): 10 µM unless noted

The subject of assay [1] is NCI-H23 lung.
Assay [2] deals with NCI-H226 lung.
In assay [3] the test system is NCI-H322M lung.
The subject of assay [4] is HOP-62 NSCLC.
For assay [5], the system named is NCI-H460 lung.
Assay [6] deals with NCI-H522 lung.
In assay [7] the test system is A549/ATCC NSCLC.
Assay [8] concerns 786-0 renal.
Assay [9] has as its system COLO 205 colon.
In assay [10] the test system is DU-145 prostate.
Assay [11] deals with K-562 leukemia.
Assay [12] concerns MALME-3M melanoma.
Assay [13] deals with MDA-MB-231 breast.
Assay [14] deals with RXF 393 renal.
The subject of assay [15] is SF-268 CNS.
The subject of assay [16] is SF-295 CNS.
For assay [17], the system named is SF-539 CNS.
The subject of assay [18] is UACC-257 melanoma.
Assay [19] deals with M14 melanoma.

Consider `CCOC(=O)C(Cc1ccccc1)n1c(O)c(/C=N/c2ncc(Cc3ccc(Cl)cc3Cl)s2)sc1=S` (configuration not stated), for which the growth in [1] was 11%; in [2], 15.5%; in assay [3], 15.7%; in assay [4], 8.75% (active); in assay [5], 2.04% (active); in assay [6] it was -23.2% (active). The growth in [7] is 4.36% (active); in assay [8], 17.9%; in assay [9], -87% (active); in assay [10] it was 26.2%; in assay [11] it was 2.17% (active); in [12], -9.77% (active). For the same compound, the growth in assay [13] is -18.2% (active); in assay [14], 2.54% (active); in assay [15] it was 24.4%; in assay [16], -4.55% (active); in [17], 15%; in [18] it was -17.9% (active).
Turning to `CC1CCN(CCCCCOc2ccc3oc4ccc(Cl)cc4c(=O)c3c2)CC1`, the growth in assay [1] was 73.6%; in [2] it was 94.7%; in assay [3], 79.8%; in assay [4] it was 77.1%; in assay [5] it was 26.6%; in [6], 52.9%. The growth in assay [7] was 47.5%; in assay [8], 45.8%; in [9], 21.7%; in assay [10] it was 78.9%; in assay [11] it was 9.6% (active); in assay [12] it was 81.6%. Besides, the growth in assay [13] is 48%; in assay [14] it was 71%; in [15], 77.5%; in [16], 78.7%; in assay [17], 74.6%; in assay [18] it was 5.99% (active).
Consider `Cc1cc(N)cc(C)c1-c1c(Br)cc(N)cc1Br`, for which the growth was 50.9% in assay [1]; 69.2% in assay [2]; 18.8% in [3]; 25.1% in [4]; 17.4% in assay [5]; -9.5% (active) in [6]. Besides, the growth in [7] is 25.2%; in [8] it was 26.7%; in [9], 11.9%; in assay [10], 28.6%; in assay [11] it was 8.58% (active); in assay [12] it was 14%. The growth in assay [13] is 42.6%; in assay [14], -22.9% (active); in assay [15] it was 41.4%; in assay [16], -14% (active); in assay [17], 15.3%; in assay [18], 62%.
Turning to `CC(C)[C@@]12C[C@@H](OC(=O)[C@H]3CO3)[C@@](C)(O1)[C@@H]1CC[C@@H](C)[C@H]1[C@@H]2OC(=O)/C=C/c1ccccc1`, the growth in [1] was 88.4%; in [2], 54.1%; in assay [3] it was 85.4%; in assay [4], 72%; in [5], 89.8%; in assay [6] it was 72.2%. Also, the growth in assay [7] is 61.5%; in assay [8], 91.3%; in assay [9], 109%; in assay [10] it was 102%; in assay [11], 90.1%; in assay [12] it was 87%. Further, the growth in assay [13] is 78.7%; in assay [14], 59.6%; in assay [15], 54.8%; in assay [16], 85.2%; in assay [17], 91.1%; in assay [18], 68.3%. Moreover, the growth in assay [19] was 102%.
As for `O=C1/C(=C/N2N=C(c3ccc(Cl)cc3)CC2c2ccccc2O)SC(=S)N1c1cccc(C(F)(F)F)c1` (configuration not stated), the growth in assay [1] was 53.8%; in assay [2] it was 63.3%; in assay [3] it was 71.4%; in [4], 69.1%; in [5], 44.6%; in assay [6], 30.3%. The growth in assay [7] was 38.6%; in assay [8], 66.4%; in [9] it was 71.2%; in assay [10] it was 63.4%; in assay [11] it was 42.6%; in [12], 79.6%. The growth was 44% in [13]; 67.4% in assay [14]; 48.1% in [15]; 64.7% in [16]; 76.1% in assay [17]; 94.5% in [18]. For the same compound, the growth in assay [19] is 48.2%.
As to `O=C(Nc1ccc([N+](=O)[O-])cc1)c1cc2ccccc2cc1O`, the growth in assay [1] was -35.7% (active); in assay [2] it was 1.68% (active); in assay [3] it was 3.46% (active); in assay [4], 13%; in assay [5], -33% (active); in assay [6], -31.5% (active). Besides, the growth in assay [7] is -6.53% (active); in [8], -24.2% (active); in [9], 67.8%; in assay [10], 103%; in assay [11], 0.836% (active); in [12] it was -21.5% (active). Besides, the growth in [13] was -35.5% (active); in [14], -10.4% (active); in assay [15], 92.5%; in assay [16] it was -20.6% (active); in assay [17] it was 2.51% (active); in [18] it was -33.3% (active).
Regarding `NC(=O)N/N=C\c1ccc([N+](=O)[O-])o1`, the growth is 99.6% in assay [1]; 101% in assay [2]; 117% in assay [3]; 96.7% in assay [4]; 105% in assay [5]; 95.8% in assay [6]. The growth in [7] is 97.1%; in [8] it was 107%; in assay [9] it was 117%; in assay [10], 105%; in assay [11], 101%; in [12], 73%. Also, the growth in assay [13] is 122%; in assay [14], 123%; in [15], 102%; in [16], 97.7%; in assay [17] it was 102%; in assay [18], 91.9%. Moreover, the growth in assay [19] was 112%.
Consider `CSc1nc(N)c2[nH]c(-c3cc4ccccc4[nH]c3=O)nc2n1`, for which the growth in [1] is 83.9%; in [2], 105%; in [3] it was 67%; in assay [4], 115%; in assay [5], 60.4%; in assay [6], 57.2%. In addition, the growth in assay [7] is 70.8%; in assay [8], 72.1%; in assay [9], 97.9%; in assay [10] it was 72.6%; in assay [11] it was 92.7%; in [12] it was 90.7%. The growth was 98.8% in assay [13]; 76.8% in assay [14]; 78.2% in [15]; 99.2% in [16]; 102% in assay [17]; 104% in assay [18]. Further, the growth in [19] was 77.4%.
For the compound `CC(=O)Cc1ccccn1`, the growth is 104% in assay [1]; 98% in assay [2]; 110% in [3]; 108% in assay [4]; 105% in [5]; 92.5% in [6]. The growth was 104% in [7]; 101% in assay [8]; 133% in assay [9]; 107% in assay [10]; 100% in assay [11]; 106% in [12]. Moreover, the growth in [13] is 105%; in [14], 119%; in assay [15], 98.7%; in assay [16], 84.1%; in [17], 99.7%; in [18], 103%. Moreover, the growth in assay [19] is 102%.
